In assay [1] the target is Calcium/calmodulin-dependent protein kinase type 1 (Homo sapiens) (UniProt Q14012). The conditions noted are these: at 1 µM.
Assay [2] shares this target. The settings on record: at 10 µM.
Assay [3] has as its target Calcium/calmodulin-dependent protein kinase type II subunit beta (Homo sapiens) (UniProt Q13554). The settings on record: at 1 µM.
Assay [4] has the same target. The conditions noted are these: at 10 µM.
The target of assay [5] is Calcium/calmodulin-dependent protein kinase type II subunit gamma (Homo sapiens) (UniProt Q13555). The conditions noted are these: at 1 µM.
Chain of Calcium/calmodulin-dependent protein kinase type II subunit gamma (Homo sapiens) (Q13555 whole entry): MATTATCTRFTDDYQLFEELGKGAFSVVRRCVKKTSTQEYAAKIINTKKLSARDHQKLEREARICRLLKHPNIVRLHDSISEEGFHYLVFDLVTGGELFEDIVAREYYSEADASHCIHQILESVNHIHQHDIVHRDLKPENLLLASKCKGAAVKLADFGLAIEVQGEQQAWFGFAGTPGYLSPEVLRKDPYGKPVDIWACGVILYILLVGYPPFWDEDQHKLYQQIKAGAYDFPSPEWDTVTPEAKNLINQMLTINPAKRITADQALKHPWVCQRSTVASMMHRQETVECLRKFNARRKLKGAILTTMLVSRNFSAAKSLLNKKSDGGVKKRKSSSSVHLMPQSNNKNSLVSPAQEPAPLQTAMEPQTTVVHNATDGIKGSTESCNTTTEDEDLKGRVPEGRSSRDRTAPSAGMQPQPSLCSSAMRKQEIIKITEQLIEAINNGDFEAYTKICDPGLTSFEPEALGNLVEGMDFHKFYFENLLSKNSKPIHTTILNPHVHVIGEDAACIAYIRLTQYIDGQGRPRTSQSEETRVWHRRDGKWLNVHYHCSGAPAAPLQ
Assay [6] shares this target. The conditions noted are these: at 10 µM.
The target of assay [7] is Calcium/calmodulin-dependent protein kinase type II subunit delta (Homo sapiens) (UniProt Q13557). The conditions noted are these: at 1 µM.
Chain of Calcium/calmodulin-dependent protein kinase type II subunit delta (Homo sapiens) (Q13557 whole entry): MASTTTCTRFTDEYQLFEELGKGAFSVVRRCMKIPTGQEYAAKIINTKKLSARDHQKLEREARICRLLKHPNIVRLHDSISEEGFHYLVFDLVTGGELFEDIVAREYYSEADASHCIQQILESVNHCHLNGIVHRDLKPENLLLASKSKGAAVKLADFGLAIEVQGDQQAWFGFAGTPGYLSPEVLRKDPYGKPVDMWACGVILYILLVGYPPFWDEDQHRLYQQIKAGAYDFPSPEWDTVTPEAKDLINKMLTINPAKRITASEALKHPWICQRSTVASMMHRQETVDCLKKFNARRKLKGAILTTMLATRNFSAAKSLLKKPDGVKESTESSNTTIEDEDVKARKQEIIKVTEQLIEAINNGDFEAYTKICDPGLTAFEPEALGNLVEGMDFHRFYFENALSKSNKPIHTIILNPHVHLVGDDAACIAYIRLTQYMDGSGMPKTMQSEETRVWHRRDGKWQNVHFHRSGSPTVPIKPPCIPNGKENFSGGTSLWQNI
The target is the same in assay [8]. The settings on record: at 10 µM.
Assay [9] deals with T1, Calcium/calmodulin-dependent protein kinase type IV (Homo sapiens) (UniProt Q16566).
T1 sequence (whole entry): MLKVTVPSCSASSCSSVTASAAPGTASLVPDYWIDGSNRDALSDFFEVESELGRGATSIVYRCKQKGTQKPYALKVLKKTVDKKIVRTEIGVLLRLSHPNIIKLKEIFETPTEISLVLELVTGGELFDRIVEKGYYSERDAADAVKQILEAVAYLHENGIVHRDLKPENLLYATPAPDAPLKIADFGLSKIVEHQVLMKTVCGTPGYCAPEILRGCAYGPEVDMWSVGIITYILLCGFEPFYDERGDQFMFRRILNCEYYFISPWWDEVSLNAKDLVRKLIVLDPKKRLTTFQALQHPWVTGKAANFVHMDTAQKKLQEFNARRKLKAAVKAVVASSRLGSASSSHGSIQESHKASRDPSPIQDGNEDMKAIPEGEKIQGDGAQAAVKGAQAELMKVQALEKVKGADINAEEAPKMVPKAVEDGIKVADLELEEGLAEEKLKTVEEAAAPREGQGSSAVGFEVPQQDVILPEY
The settings on record: at 1 µM.

The target in assay [10] is T1, Calcium/calmodulin-dependent protein kinase type IV (Homo sapiens). The settings on record: at 10 µM.
Assay [11] has as its target Death-associated protein kinase 1 (Homo sapiens) (UniProt P53355). The settings on record: at 10 µM.
Assay [12] concerns the target Death-associated protein kinase 2 (Homo sapiens) (UniProt Q9UIK4). The conditions noted are these: at 1 µM.
Assay [13] has the same target. The settings on record: at 10 µM.
The target in assay [14] is T2, Serine/threonine-protein kinase DCLK2 (Homo sapiens) (UniProt Q8N568).
T2 sequence (whole entry): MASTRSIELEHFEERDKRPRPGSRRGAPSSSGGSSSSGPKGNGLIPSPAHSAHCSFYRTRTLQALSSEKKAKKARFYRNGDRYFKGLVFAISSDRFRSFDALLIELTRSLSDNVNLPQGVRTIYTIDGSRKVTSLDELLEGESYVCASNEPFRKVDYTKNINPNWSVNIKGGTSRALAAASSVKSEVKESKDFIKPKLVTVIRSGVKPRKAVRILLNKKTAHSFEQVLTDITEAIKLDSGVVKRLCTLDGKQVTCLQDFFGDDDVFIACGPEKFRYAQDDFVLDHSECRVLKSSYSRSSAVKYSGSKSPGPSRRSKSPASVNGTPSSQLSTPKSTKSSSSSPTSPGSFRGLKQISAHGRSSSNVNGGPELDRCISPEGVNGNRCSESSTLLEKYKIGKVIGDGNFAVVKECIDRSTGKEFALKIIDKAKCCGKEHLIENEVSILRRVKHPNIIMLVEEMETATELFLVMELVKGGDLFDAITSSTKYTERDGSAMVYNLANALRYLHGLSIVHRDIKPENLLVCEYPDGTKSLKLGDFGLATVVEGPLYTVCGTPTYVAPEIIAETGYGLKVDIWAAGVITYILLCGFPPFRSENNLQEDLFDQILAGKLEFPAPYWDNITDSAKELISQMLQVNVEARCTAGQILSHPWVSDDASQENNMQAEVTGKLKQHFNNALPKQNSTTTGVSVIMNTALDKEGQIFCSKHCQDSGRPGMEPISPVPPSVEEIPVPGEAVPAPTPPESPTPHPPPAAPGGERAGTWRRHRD
The conditions noted are these: at 1 µM.

The target in assay [15] is T2, Serine/threonine-protein kinase DCLK2 (Homo sapiens). The conditions noted are these: at 10 µM.
Assay [16] deals with T3, Discoidin domain-containing receptor 2 (Homo sapiens) (UniProt Q16832).
T3 sequence (whole entry): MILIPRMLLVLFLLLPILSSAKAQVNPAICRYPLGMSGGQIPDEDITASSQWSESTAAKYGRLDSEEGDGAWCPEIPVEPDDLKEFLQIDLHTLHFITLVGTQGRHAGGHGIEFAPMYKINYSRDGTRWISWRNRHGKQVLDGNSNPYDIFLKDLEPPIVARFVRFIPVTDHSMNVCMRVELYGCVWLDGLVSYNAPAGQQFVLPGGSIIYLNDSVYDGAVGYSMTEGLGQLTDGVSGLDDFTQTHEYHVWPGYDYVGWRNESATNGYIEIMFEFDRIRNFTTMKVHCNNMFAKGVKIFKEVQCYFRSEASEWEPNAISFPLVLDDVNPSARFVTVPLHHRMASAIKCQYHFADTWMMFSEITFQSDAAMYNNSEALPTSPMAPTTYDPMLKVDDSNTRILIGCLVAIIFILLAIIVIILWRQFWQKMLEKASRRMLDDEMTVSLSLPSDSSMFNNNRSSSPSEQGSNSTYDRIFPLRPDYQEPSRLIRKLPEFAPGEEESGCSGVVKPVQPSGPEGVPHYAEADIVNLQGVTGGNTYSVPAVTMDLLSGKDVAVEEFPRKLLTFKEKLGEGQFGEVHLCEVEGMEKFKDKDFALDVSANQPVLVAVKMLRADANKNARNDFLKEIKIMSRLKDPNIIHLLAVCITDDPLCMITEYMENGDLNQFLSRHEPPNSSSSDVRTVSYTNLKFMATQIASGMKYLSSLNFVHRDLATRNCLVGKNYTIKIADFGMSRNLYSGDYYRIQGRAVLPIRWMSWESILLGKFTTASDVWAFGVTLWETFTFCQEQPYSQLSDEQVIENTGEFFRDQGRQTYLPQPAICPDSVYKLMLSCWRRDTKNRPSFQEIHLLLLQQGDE
The conditions noted are these: at 1 µM.

The target of assay [17] is T3, Discoidin domain-containing receptor 2 (Homo sapiens). The settings on record: at 10 µM.
Assay [18] addresses T4, Myotonin-protein kinase (Homo sapiens) (UniProt Q09013).
T4 sequence (whole entry): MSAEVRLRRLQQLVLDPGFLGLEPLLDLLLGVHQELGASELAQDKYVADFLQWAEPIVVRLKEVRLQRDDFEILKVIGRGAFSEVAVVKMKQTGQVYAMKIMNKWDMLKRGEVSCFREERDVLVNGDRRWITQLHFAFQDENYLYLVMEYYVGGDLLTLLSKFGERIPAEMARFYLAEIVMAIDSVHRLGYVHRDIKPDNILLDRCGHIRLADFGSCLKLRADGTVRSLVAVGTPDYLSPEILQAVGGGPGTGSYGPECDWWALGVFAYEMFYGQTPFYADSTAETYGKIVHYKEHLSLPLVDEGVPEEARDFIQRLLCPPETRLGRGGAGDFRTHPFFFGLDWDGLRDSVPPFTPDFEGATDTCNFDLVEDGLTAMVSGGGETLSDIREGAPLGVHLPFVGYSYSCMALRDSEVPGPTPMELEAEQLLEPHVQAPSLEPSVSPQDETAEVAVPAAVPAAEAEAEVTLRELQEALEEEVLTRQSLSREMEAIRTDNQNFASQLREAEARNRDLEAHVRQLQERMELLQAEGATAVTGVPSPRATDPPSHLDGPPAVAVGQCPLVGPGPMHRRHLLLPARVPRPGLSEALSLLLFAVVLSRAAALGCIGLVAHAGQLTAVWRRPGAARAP
The conditions noted are these: at 1 µM.

For assay [19], the target named is T4, Myotonin-protein kinase (Homo sapiens). The settings on record: at 10 µM.
In assay [20] the target is T5, Serine/threonine-protein kinase 17A (Homo sapiens) (UniProt Q9UEE5).
T5 sequence (whole entry): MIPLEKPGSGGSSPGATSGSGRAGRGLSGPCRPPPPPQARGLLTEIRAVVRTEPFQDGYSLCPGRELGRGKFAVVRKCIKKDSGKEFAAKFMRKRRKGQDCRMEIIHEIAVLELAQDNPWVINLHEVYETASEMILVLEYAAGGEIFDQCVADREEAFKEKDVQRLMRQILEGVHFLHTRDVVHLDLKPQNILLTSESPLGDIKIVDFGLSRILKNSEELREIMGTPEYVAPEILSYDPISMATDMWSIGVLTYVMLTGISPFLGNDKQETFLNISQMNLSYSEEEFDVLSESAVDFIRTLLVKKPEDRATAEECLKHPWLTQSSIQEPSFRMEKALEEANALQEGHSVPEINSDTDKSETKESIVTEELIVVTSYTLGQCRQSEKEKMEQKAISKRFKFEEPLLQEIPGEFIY
The settings on record: at 1 µM.

Structures are written as SMILES.

Chain of Calcium/calmodulin-dependent protein kinase type 1 (Homo sapiens) (Q14012 whole entry, looked up): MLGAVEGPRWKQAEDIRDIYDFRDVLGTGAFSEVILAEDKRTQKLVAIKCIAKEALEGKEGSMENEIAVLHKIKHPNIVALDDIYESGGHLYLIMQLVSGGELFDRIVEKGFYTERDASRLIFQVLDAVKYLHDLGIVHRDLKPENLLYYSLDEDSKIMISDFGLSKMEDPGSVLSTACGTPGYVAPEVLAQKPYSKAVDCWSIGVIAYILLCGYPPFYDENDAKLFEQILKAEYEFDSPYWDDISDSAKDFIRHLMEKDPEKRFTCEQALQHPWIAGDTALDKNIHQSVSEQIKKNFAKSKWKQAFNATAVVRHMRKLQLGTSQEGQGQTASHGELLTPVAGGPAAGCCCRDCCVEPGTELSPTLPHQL
Chain of Death-associated protein kinase 2 (Homo sapiens) (Q9UIK4 whole entry, looked up): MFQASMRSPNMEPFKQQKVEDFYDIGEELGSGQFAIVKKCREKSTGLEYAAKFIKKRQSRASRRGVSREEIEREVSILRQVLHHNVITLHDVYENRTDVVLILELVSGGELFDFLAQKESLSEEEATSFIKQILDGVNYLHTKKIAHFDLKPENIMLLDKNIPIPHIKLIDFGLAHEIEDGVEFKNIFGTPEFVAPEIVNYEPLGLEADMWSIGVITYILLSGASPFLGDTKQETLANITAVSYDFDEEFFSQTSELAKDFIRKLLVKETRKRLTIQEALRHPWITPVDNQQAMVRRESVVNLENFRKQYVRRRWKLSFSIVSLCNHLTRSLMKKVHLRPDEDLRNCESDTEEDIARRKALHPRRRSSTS
Chain of Calcium/calmodulin-dependent protein kinase type II subunit beta (Homo sapiens) (Q13554 whole entry): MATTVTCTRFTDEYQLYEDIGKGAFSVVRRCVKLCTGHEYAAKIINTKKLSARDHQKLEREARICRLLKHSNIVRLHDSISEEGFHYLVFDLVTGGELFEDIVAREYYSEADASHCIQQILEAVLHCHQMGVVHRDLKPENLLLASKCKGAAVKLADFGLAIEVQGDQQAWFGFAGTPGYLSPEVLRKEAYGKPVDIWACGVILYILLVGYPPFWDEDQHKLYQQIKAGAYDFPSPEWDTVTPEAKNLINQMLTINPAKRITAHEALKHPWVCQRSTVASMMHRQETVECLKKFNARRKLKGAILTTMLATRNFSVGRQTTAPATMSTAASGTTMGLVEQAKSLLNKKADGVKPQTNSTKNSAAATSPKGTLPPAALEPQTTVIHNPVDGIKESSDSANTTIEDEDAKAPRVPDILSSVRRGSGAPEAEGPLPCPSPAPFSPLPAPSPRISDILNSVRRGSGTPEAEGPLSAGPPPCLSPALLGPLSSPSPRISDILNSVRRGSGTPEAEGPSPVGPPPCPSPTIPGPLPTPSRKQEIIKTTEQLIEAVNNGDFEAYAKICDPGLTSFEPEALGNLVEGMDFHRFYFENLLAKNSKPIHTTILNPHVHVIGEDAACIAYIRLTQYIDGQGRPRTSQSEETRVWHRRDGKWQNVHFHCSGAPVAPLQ
Chain of Death-associated protein kinase 1 (Homo sapiens) (P53355 whole entry, looked up): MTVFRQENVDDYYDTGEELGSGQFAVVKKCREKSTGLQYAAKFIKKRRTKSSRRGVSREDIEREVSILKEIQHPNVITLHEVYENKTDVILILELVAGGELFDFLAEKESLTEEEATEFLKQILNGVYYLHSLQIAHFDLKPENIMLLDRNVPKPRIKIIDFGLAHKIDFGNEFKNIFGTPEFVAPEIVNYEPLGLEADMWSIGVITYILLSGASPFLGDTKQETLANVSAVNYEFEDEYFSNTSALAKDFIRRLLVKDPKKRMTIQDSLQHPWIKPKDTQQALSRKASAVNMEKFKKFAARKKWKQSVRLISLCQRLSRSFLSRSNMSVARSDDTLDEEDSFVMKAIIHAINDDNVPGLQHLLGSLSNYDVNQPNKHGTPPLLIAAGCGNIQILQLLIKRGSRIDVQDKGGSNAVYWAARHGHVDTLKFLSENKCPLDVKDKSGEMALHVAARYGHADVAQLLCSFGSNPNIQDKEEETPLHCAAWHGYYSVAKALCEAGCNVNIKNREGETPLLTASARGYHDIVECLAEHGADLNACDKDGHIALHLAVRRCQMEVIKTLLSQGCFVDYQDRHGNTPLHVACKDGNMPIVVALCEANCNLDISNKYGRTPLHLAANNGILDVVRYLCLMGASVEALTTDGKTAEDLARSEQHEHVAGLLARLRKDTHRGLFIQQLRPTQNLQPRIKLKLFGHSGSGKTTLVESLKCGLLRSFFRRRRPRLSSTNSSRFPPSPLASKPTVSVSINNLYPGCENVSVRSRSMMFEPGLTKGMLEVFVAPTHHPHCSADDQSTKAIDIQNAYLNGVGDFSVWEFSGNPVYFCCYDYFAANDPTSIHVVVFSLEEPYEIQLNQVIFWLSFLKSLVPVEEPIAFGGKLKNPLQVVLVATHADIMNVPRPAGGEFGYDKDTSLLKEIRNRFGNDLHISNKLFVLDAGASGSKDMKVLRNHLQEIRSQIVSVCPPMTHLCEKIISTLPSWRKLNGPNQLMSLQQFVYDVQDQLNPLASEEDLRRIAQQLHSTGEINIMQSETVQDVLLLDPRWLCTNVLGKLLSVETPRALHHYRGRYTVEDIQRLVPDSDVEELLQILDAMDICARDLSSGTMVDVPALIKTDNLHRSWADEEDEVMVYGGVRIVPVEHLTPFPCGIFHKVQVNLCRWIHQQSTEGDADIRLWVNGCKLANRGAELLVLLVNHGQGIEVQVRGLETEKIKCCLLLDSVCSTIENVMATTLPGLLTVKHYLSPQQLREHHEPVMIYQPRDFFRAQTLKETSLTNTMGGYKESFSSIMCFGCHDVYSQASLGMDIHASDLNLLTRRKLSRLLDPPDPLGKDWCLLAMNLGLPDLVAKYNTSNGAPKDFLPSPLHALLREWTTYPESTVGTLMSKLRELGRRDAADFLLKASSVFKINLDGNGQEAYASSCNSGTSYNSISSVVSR

A word on the residual activity: it is the signal under treatment as a percentage of the control signal. `O=C1Nc2cc(Br)ccc2/C1=C1/Nc2ccccc2/C1=N\O`: the residual activity in assay [1] is 59%; in assay [2] it was 12%; in assay [3], 15%; in assay [4], 8%; in assay [5], 3%; in assay [6], 2%. For the same compound, the residual activity in assay [7] was 1%; in assay [8] it was 2%; in [9], 59%; in assay [10], 73%; in assay [11] it was 46%; in assay [12], 50%. Also, the residual activity in assay [13] amounted to 26%; in assay [14], 89%; in assay [15], 76%; in [16], 74%; in assay [17], 37%; in assay [18], 110%. Moreover, the residual activity in assay [19] is 84%; in [20], 8%.
As to `Cc1nc(-c2ccccc2)c(-c2ccncc2)o1`, the residual activity in assay [1] worked out at 104%; in assay [2], 89%; in assay [3] it was 97%; in assay [4], 86%; in assay [5] it was 97%; in [6], 83%. Besides, the residual activity in [7] was 104%; in assay [8], 81%; in assay [9], 108%; in assay [10], 112%; in assay [11], 95%; in [12], 99%. Also, the residual activity in assay [14] was determined as 124%; in assay [15] it was 113%; in [16], 50%; in assay [17], 36%; in assay [18], 104%; in assay [19], 102%. For the same compound, the residual activity in [20] worked out at 120%.
Turning to `CO[C@@H]1[C@H](N(C)C(=O)c2ccccc2)C[C@H]2O[C@]1(C)n1c3ccccc3c3c4c(c5c6ccccc6n2c5c31)C(=O)NC4`, the residual activity in assay [1] is 84%; in assay [2] it was 29%; in assay [3], 18%; in assay [4] it was 4%; in assay [5], 10%; in [6] it was -1%. Besides, the residual activity amounted to 5% in assay [7]; 1% in [8]; 98% in assay [9]; 50% in [10]; 72% in assay [11]; 71% in [12]. The residual activity was determined as 54% in assay [13]; 75% in assay [14]; 38% in assay [15]; 106% in [16]; 69% in [17]; 90% in assay [19]. In addition, the residual activity in assay [20] was determined as 16%.
Consider `CO[C@H]1[C@@H](OC)C[C@H](C)[C@@H](OC)C2=CC(=O)C=C(NC(=O)/C(C)=C/C=C/[C@H](OC)[C@@H](OC(N)=O)/C(C)=C/[C@@H]1C)C2=O`, for which the residual activity in assay [1] amounted to 115%; in [2], 88%; in [3], 97%; in [4], 93%; in [5], 107%; in assay [6] it was 100%. For the same compound, the residual activity in assay [7] was determined as 102%; in assay [8], 110%; in assay [9], 89%; in assay [10] it was 81%; in [11] it was 78%; in assay [12], 104%. The residual activity in [13] stood at 114%; in [14] it was 89%; in [15] it was 75%; in assay [16] it was 98%; in [17], 99%; in [18] it was 147%. Also, the residual activity in assay [19] turned out to be 127%; in [20] it was 86%.
As for `c1ccc(-c2n[nH]cc2-c2ccnc3ccccc23)nc1`, the residual activity in [2] was 83%; in [3], 96%; in assay [4] it was 68%; in assay [5], 94%; in assay [6], 69%; in assay [7], 96%. For the same compound, the residual activity in [8] is 80%; in [9] it was 139%; in assay [10], 78%; in assay [11], 88%; in [12] it was 103%; in assay [15], 101%. In addition, the residual activity worked out at 102% in assay [16], 98% in assay [17], 127% in [18] and 140% in assay [19].
For the compound `Nc1cccc(-c2cc3c(Oc4cccc(O)c4)ncnc3[nH]2)c1`, the residual activity in assay [1] amounted to 88%; in assay [2] it was 66%; in assay [3], 75%; in assay [4], 23%; in assay [5] it was 40%; in assay [6], 10%. Further, the residual activity in assay [7] is 42%; in assay [8], 10%; in [11] it was 101%; in [12] it was 102%; in [13], 91%; in [14], 104%. Also, the residual activity was 78% in assay [15]; 23% in assay [16]; 4% in [17]; 98% in assay [18]; 84% in [19]; 82% in assay [20].
With `N#Cc1cnc2cnc(NCc3cccnc3)cc2c1Nc1ccc(F)c(Cl)c1`, the residual activity is 42% in [1]; 26% in [2]; -2% in [3]; 1% in assay [4]; 0% in [5]; -1% in assay [6]. Also, the residual activity in assay [7] was -1%; in assay [8], 0%; in [9], 98%; in [10], 102%; in assay [11] it was 55%; in [12] it was 14%. For the same compound, the residual activity stood at 2% in assay [13]; 80% in [16]; 53% in assay [17]; 100% in [18]; 69% in assay [19]; 30% in assay [20].

(Values after ChEMBL document CHEMBL2218924, “A broad activity screen in support of a chemogenomic map for kinase signalling research and drug discovery” (Biochem J, 2013).)
